Measurements taken from PubChem BioAssay (EPA / NIEHS).
Calls of active or inactive are those of the source. How the source made its calls: active means hit-call score of the fitted dose curve at least 0.9, where 1 is the maximum; inactive means score below 0.9.

test: CEETOX_H295R_11DCORT: CeeTox H295R High-throughput Steroidogenesis Assay for 11-Deoxycortisol (11DCORT) (AID 2283432); conditions: actives raise or lower the signal;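 on AC50: 11-deoxycortisol secreted into the medium measured by LC-MS/MS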
Description: CEETOX_H295R is a cell-based, multiplexed-readout assay that uses H295R, a human adrenal gland cell line, with measurements taken at 48 hours after chemical dosing in a 96-well plate.CEETOX_H295R_11DCORT is one of 23 assay component(s) measured or calculated from the CEETOX_H295R assay. It is designed to make measurements of hormone induction, a form of inducible reporter, as detected with absorbance signals by HPLC-MS-MS technology.Data from the assay component CEETOX_H295R_11DCORT was analyzed into 1 assay endpoint. This assay endpoint, CEETOX_H295R_11DCORT, was analyzed with bidirectional fitting relative to DMSO as the negative control and baseline of activity. Using a type of inducible reporter, gain or loss-of-signal activity using HPLC-MS-MS was used to understand synthesis of 11-Deoxycortisol in H295R cell line at 48hr of chemical exposure. To generalize the intended target to other relatable targets, this assay endpoint is annotated to the steroid hormone intended target family, where the subfamily is glucocorticoids.
Cell culture and media preparation procedures were conducted in accordance with OECD Test No. 456 guidelines, with minor modifications. H295R cells (ATCC CRL-2128) were expanded for 5 passages and frozen in batches in liquid nitrogen. Prior to the steroidogenesis assay, H295R cells were thawed and passed at least 4 times. The maximum passage was 10. Cells were maintained in a 1:1 mixture of DMEM/F12 supplemented with 5ml/L ITS+ Premix (BD Bioscience) and 12.5 ml/L Nu-Serum (BD Bioscience). After seeding cells into 96-well plates at 50-60% confluency, cells were allowed to adhere overnight. Prior to chemical testing, culture medium was replaced with 175 uL medium containing 10 uM forskolin to stimulate steroidogenesis for 48 hours. Following prestimulation, forskolin medium was replaced with medium containing test chemical solubilized in DMSO (ensuring a final concentration of 0.1% DMSO). Test chemicals were incubated for 48 hours, then the medium was removed and split into 2 vials containing approximately 75uL each, and stored at -80 C prior to hormone analysis. For steroid quantification, media samples were shipped to OpAns, LLC (Durham, NC) on dry ice, and samples were thawed to room temperature prior to liquid-liquid extraction. Steroid hormones were extracted from media samples using methyl tertbutyl ether (MTBE). An extra derivatization with dansyl chloride was included for estrogen (estrone and estradiol) detection only. Steroid hormones were separated by HPLC, eluted using a reverse phase C18 gradient with electrospray positive ionization, followed by quantification by tandem mass spectrometry (MS/MS). Data were acquired on a MassHunter Workstation Acquisition version B03.01 (Agilent Technologies, Inc.) and processed using MassHunter Quantitative Analysis for QQQ. Accuracy was determined for each hormone analyte from 3 standards to determine upper and lower limits of quantification (ULOQ and LLOQ, respectively) using a 7-point standard curve. Precision and accuracy of the extraction and quantification methods were calculated as the percent relative standard deviation (%RSD) of the spiked standards and percent spiked standard recovered, respectively. The goal was to achieve 100% accuracy (i.e., recover all spiked-in standard at quantification with minimal loss during run time) and good precision (i.e., have %RSD <15% to ensure reproducibility). Test medium was removed following chemical exposure, and cell viability was evaluated in the same wells by MTT. MTT procedures were as follows: after removal of test medium, 500 uL of 0.5 mg/ml of 3-[4,5-dimethylthiazol-2-y]2,5-diphenyltetrazoliumbromide solution was added to the cells. Following a 4-hour incubation at 37 C and 5% CO2 to allow formazan-crystal formation, the MTT solution was removed and blue formazan salt crystals were solubilized using 500uL anhydrous isopropanol with shaking for 20 minutes. […]

Row | SMILES | outcome | AC50
1 | O=C(O)c1cc(Oc2ccc(C(F)(F)F)cc2Cl)ccc1[N+](=O)[O-] | inactive | 
2 | CCOP(=O)(NC(C)C)Oc1ccc(SC)c(C)c1 (stereo not drawn) |  | 24 µM (active)
3 | CCOP(=S)(OCC)Oc1cc(C)nc(C(C)C)n1 |  | 50 µM (active)
4 | CNc1cnn(-c2cccc(C(F)(F)F)c2)c(=O)c1Cl |  | 11.5 µM (active)
5 | CCOP(=S)(OCC)Oc1ccc([N+](=O)[O-])cc1 |  | 2.57 µM (active)
6 | CCNc1nc(Cl)nc(NC(C)(C)C#N)n1 | inactive | 
7 | CCOC(=O)COc1cc(-c2nn(C)c(OC(F)F)c2Cl)c(F)cc1Cl | inactive | 
8 | CNC(=O)ON=C(C)SC | inactive | 
9 | FC(F)C(F)(F)OCC(Cn1cncn1)c1ccc(Cl)cc1Cl (stereo not drawn) | inactive | 
10 | CCOP(=S)(OCC)Oc1ccc2c(C)c(Cl)c(=O)oc2c1 |  | 5 µM (active)
11 | CCCOCC(=Nc1ccc(Cl)cc1C(F)(F)F)n1ccnc1 | inactive | 
12 | CNC(=O)Oc1cccc2c1OC(C)(C)O2 | inactive | 
13 | C#CC(C)(C)NC(=O)c1cc(Cl)cc(Cl)c1 |  | 19.1 µM (active)
14 | CSc1nnc(C(C)(C)C)c(=O)n1N | inactive | 
15 | COP(=O)(NC(C)=O)SC (stereo not drawn) | inactive | 
16 | Nc1nc(N)nc(NC2CC2)n1 | inactive | 
17 | COc1ccc(C(=CC(=O)N2CCOCC2)c2ccc(Cl)cc2)cc1OC | inactive | 
18 | CCCSP(=O)(OCC)SCCC | inactive | 
